An excerpt weighted towards active compounds, which were near 2.7% of everything screened.
PGC1a acetyl inh – modulators of PGC1a acetylation. inhibition, % at 15.6 µM. 0.17% of 350,000 active. U2OS PGC1a acetylation, AlphaScreen anti-acetyl-lysine; with virally co-expressed GCN5 acetyltransferase. AID 651687;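 active = every replicate shows inhibition of at least 40%; inconclusive = mean inhibition at least 40% but some replicate below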;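 note: 0% = neutral control wells and 100% = positive control wells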
CFTR F508del cor – CFTR F508del correction in bronchial cells; CFBE cells, YFP halide quenching; stimulated with forskolin plus potentiator P3; % fluorescence drop versus neutral controls; activity (quench increase), % at 7.58 µM; 0.36% of 350,000 active;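 active = mean added fluorescence quench of at least 8% versus neutral control, with both replicates also reaching 8%; inconclusive = only one of the mean or replicate conditions met; inactive = mean below 8% and not both replicates reaching 8%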;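 note: cells transiently co-express mutant CFTR-F508del with the halide-sensitive YFP; corrector assay measuring rescue of mutant channel to the surface after 24 h compound exposure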
GSIS activator – primary screen for activators of insulin secretion dependent on glucose, INS-1E cells, GLuc reporter luminescence | AID 743287 | 0.61% of 370,000 active | activation, % at 16.6 µM | INS-1E GLuc reporter insulin secretion, 2-3 h;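 active = lowest replicate activation of at least 40%, so every replicate reaches that level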;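 note: 0% = median of neutral control wells and 100% = median of IBMX positive control wells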
PAX8 inh HTS – lowers PAX8-driven luciferase in RMG-I cells; RMG-I TPO-luciferase reporter, SteadyGlo, 24 h; inhibition, % at 12.6 µM; 1.2% of 360,000 active; AID 652154;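 active = mean replicate inhibition at least 60% with every replicate also reaching 60%; inconclusive = only one of the two criteria is met; inactive = mean below 60% and not all replicates reaching 60%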;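 note: luciferase light reporting Pax8 driven TPO promoter activity; plate controls were median of neutral control wells for no effect and mitoxantrone controls for full effect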
Env fusion inh – inhibitors of HIV Env-mediated cell fusion; HeLa-JRFL Env/CEM21 cell fusion, luciferase; inhibition, % at 12.3 µM; 1.1% of 360,000 active; AID 651610;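 active = mean replicate inhibition score of at least 50 and every replicate individually at or above 50; inconclusive = only one of the two criteria met; inactive = mean below 50 and not all replicates reaching 50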;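 note: 0% = plate neutral controls and 100% = maraviroc near 300 nM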
EWS-Fli inh – inhibitors of EWS/Fli oncoprotein transcriptional activity | 0.67% of 350,000 active | A673 NR0B1-luciferase reporter, viability-normalised | inhibition, % at 12.6 µM;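 active = mean inhibition of at least 50% after viability correction, with every replicate also passing that limit; inconclusive = mean reaches 50% but only one of two replicates passes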;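 note: firefly luciferase signal divided by Alamar Blue viability fluorescence both relative to DMSO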
Starred values were filed as active, the others as inactive; ? = inconclusive; . = no result given; [ ] = remark or other dose.

SMILES | PGC1a acetyl inh | CFTR F508del cor | GSIS activator | PAX8 inh HTS | Env fusion inh | EWS-Fli inh
CCSCCc1nnc(NC(=O)Nc2cccc(C(F)(F)F)c2)s1 | . | . | -1 | 106* | 70* | 24
CS(=O)(=O)Nc1ccc2c(c1)[C@H]1C[C@@H](CC(=O)N3CCOCC3)O[C@H](CO)[C@H]1O2 | -28 | -1 | 2 | . | . | -10
Cc1noc(C)c1NC(=O)Nc1ccc2c(c1)C(=O)N([C@@H](C)CO)C[C@@H](C)[C@H](CN(C)Cc1ccc(C(=O)O)cc1)OCCCC[C@@H](C)O2 | 5 | 1 | 18 | -1 | -19[16.7 µM] | -10
O=C(NC12CC3CC(CC(C3)C1)C2)c1ccc(Br)o1 | . | 1 | -21 | -7 | 8 | 7
CCCNC(=O)C[C@H]1C[C@H]2c3cc(NC(=O)Cc4ccncc4)ccc3O[C@H]2[C@H](CO)O1 | -2 | -2 | -4 | -4 | 88*[16.7 µM] | 12
Nc1c(C(=O)Nc2ccc3c(c2)OCCO3)nnn1Cc1ccc(Cl)cc1 | . | 4 | 45* | -271 | -167 | -113
Cc1ccccc1-c1ccc2c(c1)O[C@H](CN(C)C(=O)c1ccccn1)[C@H](C)CN([C@@H](C)CO)S2(=O)=O | 0 | -1 | -9 | -5 | 27[16.7 µM] | -7
CCC(=O)Nc1ccc2c(c1)OC[C@@H](C)N(Cc1ccccc1)C[C@H](C)[C@H](OC)CN(C)C2=O | 10 | 0 | -4 | . | . | -6
C[C@H](CO)N1C[C@H](C)[C@@H](CN(C)Cc2ccc(C(F)(F)F)cc2)Oc2ccc(NC(=O)Cc3ccccc3)cc2CC1=O | -44 | 2 | -33 | 52 | 8[16.7 µM] | .
CN1C(=O)c2cc(NC(=O)Nc3ccccc3)ccc2OC[C@H]2O[C@@H](CC(=O)O)CC[C@@H]21 | . | . | 4 | 6 | -9[16.7 µM] | 2
Cc1cc(C(=O)NC(C)CCC(C)C)c2ccccc2n1 (stereo unspecified) | . | 0 | 56* | -14 | 7 | -2
C[C@H]1CCCCO[C@H](CN(C)C(=O)Nc2ccc3c(c2)OCO3)[C@@H](C)CN([C@@H](C)CO)C(=O)c2cc(NC(=O)c3ccncc3)ccc2O1 | 0 | -1 | -13 | . | 1[16.7 µM] | -8
CN(C)S(=O)(=O)c1ccc(Nc2nc(C3CC3)nc3c2nnn3Cc2ccccc2Cl)cc1 | . | . | 0 | 67* | 48* | .
COc1ccc(C2CC(c3cccc(Br)c3)=NN2c2ccc(S(N)(=O)=O)cc2)cc1 (stereo unspecified) | -1 | 10* | 8 | 11 | -14 | 17
C[C@H](CO)N1C[C@H](C)[C@@H](CN(C)Cc2ccc(C(F)(F)F)cc2)Oc2c(NC(=O)CCCCCC(=O)Nc3ccccc3N)cccc2C1=O | -32 | 2 | -8 | 69* | . | .
O=C1OCC2=C1C(c1ccc3c(c1)OCO3)c1cc3c(cc1O2)OCO3 (stereo unspecified) | . | 9.8* | 5 | -2 | 34 | 39
O=C(c1ccc(F)cc1)C(CN1CCOCC1)c1ccccc1 (stereo unspecified) | 60* | -1 | -17 | . | . | 57*
C[C@@H]1CCCCO[C@@H](CN(C)S(=O)(=O)c2ccc(Cl)cc2)[C@H](C)CN([C@@H](C)CO)C(=O)c2cc(N(C)C)ccc2O1 | 2 | 1 | 0 | 79* | 40[16.7 µM] | 2
COc1ccc(N(Cc2cc(=O)[nH]c3ccccc23)C(=O)CCl)cc1 | 36 | 0 | 13 | 0 | 15 | 66*
CCCN(C)C[C@H]1Oc2cc(C#CC3CCCC3)ccc2S(=O)(=O)N([C@H](C)CO)C[C@H]1C | -27 | 1 | 0 | 7 | 23[16.7 µM] | -34
CO[C@@H]1CN(C)C(=O)c2cc(NC(=O)Nc3ccc(Cl)cc3)ccc2OC[C@H](C)N(C(=O)Nc2c(C)noc2C)C[C@@H]1C | -6 | 3 | -3 | 2 | -4[16.7 µM] | -13
C[C@H](NC(=O)C[C@@H]1C[C@H]2c3cc(NS(C)(=O)=O)ccc3O[C@H]2[C@H](CO)O1)c1ccccc1 | 10 | 1 | 10 | 7 | 0[16.7 µM] | -1
COc1ccccc1-c1ccc2c(c1)[C@@H]1[C@@H](CCN1C(=O)C1CCCCC1)[C@@H](CO)N2 | 1 | 6 | . | 105* | . | 29
CCCc1cn(CC[C@H]2CC[C@H](NC(=O)C3CCC3)[C@H](CO)O2)nn1 | 7 | 0 | 4 | -3 | 24[16.7 µM] | 15
Nc1nnc(CC(=O)N/N=C/c2ccccc2OCc2ccccc2F)s1 | . | -2 | 7 | 12 | 21 | -5
SMILES | PGC1a acetyl inh | CFTR F508del cor | GSIS activator | PAX8 inh HTS | Env fusion inh | EWS-Fli inh
COc1cccc2c1C(=O)c1c(O)c3c(c(O)c1C2=O)C[C@@](O)(C(=O)CO)C[C@@H]3O[C@H]1C[C@H](N)[C@H](O)[C@H](C)O1 | -19 | 31* | . | 104* | -339 | 47
COc1ccc(Cl)cc1NC(=O)CN(C)CC(=O)Nc1cc(OC)c(OC)c(OC)c1 | -8 | 13* | -17 | 20 | 3 | 62*
CC1(C)Cc2c(ccc3ccccc23)C(=O)N1 | 33 | . | . | . | 80* | .
COc1ccc(-c2cnc3c(-c4ccc(F)cc4)cnn3c2N)cc1 | 2 | 3 | -7 | -203 | -84 | -88
C[C@@H]1CCCCO[C@H](CN(C)Cc2ccc(Cl)c(Cl)c2)[C@@H](C)CN([C@@H](C)CO)C(=O)c2cc(NC(=O)Nc3ccc(F)cc3)ccc2O1 | -10 | 2 | -9 | 89* | ? | 3
Cc1ccc(SCCCCN2CCOCC2)cc1 | . | -1 | 2 | -30 | 11 | -18
COc1ccc(C(=O)Nc2ccc(OC)c(OC)c2)cc1 | -10 | . | 8 | . | -93 | .
CCCNC(=O)N[C@H]1CC[C@@H](CC(=O)NC2CCCCC2)O[C@H]1CO | -3 | 1 | 1 | -8 | -17[16.7 µM] | -6
C[C@H]1CN([C@@H](C)CO)C(=O)c2cc(/C=C/c3ccccc3)cnc2O[C@@H]1CN(C)C(=O)c1ccccc1 | -6 | -2 | -36 | . | 16[16.7 µM] | 12
C[C@H](CO)N1C[C@H](C)[C@H](CN(C)S(=O)(=O)c2ccc(F)cc2)Oc2c(NC(=O)c3cnccn3)cccc2C1=O | 5 | 0 | 6 | . | -15[16.7 µM] | 1
COc1cc(-c2noc(C)c2/C=C/c2cccc([N+](=O)[O-])c2)cc(OC)c1OC | -6 | 7 | 7 | 59 | -51 | 54*
CC1=C(C(=O)NC2CCCc3c2cnn3-c2cccc(C)c2C)OCCO1 (stereo unspecified) | -3 | 6 | -28 | . | . | 17
Cc1nn(-c2ccc(Cl)cc2)c(=O)c2ccccc12 | . | -1 | -4 | -116 | -24 | -87
CCCCc1ccc(NC(=O)COc2ccc(C(=O)Nc3ccccc3OCC)cc2)cc1 | -10 | . | 71* | 25 | . | .
Cc1cccc(-c2noc(CCCC(=O)Nc3cccnc3)n2)c1 | -6 | . | . | . | 13 | .
CN(C)C(=O)C[C@H]1CC[C@@H]2[C@H](COC[C@@H](O)CN2C(=O)C2CC2)O1 | 5 | -2 | 1 | 10 | . | 16
Cc1ccc(S(=O)(=O)Nc2ccccc2C(C(=O)OC(C)(C)C)C(=O)OC(C)(C)C)cc1 | . | -4 | -26 | 6 | 57* | 11
Cc1noc(C)c1S(=O)(=O)Nc1ccc2c(c1)CC(=O)N([C@@H](C)CO)C[C@@H](C)[C@H](CN(C)CC1CC1)O2 | -7 | 0 | -3 | . | 0[16.7 µM] | -5
C=CCOc1ccc(/C=C/C(=O)OCC(=O)NCC2CCCCC2)cc1 | . | 0 | 6 | -22 | -230 | 6
CCC1CCCCN1S(=O)(=O)c1ccc(NC(=O)c2nc(S(C)(=O)=O)ncc2Cl)cc1 (stereo unspecified) | . | 1 | 72* | 104* | 0 | 69*
Cc1onc(-c2ccccc2)c1C(=O)OCc1nnc(-c2ccc([N+](=O)[O-])cc2)o1 | 3 | 0 | -25 | 16 | 60* | 1
CCN1C(=O)Nc2cccc3cccc1c23 | . | -1 | 7 | -40 | 62* | 43
Cc1cc(O)c(N=Nc2ccc(C(=O)O)cc2)cc1C | 50* | -5 | . | -179 | -164 | 8
CC(C(=O)N1CCC(C(N)=O)CC1)N(c1ccc(Oc2ccccc2)cc1)S(C)(=O)=O (stereo unspecified) | -57 | . | 50* | . | -19 | .

From PubChem
